Assay results: the supplement of paper PMC11732987, “Enantioselective OTUD7B fragment discovery through chemoproteomics screening and high-throughput optimisation” (Communications Chemistry, 2025)

Experiments:
Assay in all cases: log2 ratio of Biotin-Ahx-Ub-VS probe labelling (fragment/DMSO); higher = less target engagement (more negative = stronger competition), active = hit call of the paper (q ≤ 0.05, log2 ratio ≤ -1)
Conditions in all cases: compound concentration: 200 uM; treatment time: 3 h
[1] = target: T1, ALG13 (UniProt Q9NP73)
T1 sequence (whole entry): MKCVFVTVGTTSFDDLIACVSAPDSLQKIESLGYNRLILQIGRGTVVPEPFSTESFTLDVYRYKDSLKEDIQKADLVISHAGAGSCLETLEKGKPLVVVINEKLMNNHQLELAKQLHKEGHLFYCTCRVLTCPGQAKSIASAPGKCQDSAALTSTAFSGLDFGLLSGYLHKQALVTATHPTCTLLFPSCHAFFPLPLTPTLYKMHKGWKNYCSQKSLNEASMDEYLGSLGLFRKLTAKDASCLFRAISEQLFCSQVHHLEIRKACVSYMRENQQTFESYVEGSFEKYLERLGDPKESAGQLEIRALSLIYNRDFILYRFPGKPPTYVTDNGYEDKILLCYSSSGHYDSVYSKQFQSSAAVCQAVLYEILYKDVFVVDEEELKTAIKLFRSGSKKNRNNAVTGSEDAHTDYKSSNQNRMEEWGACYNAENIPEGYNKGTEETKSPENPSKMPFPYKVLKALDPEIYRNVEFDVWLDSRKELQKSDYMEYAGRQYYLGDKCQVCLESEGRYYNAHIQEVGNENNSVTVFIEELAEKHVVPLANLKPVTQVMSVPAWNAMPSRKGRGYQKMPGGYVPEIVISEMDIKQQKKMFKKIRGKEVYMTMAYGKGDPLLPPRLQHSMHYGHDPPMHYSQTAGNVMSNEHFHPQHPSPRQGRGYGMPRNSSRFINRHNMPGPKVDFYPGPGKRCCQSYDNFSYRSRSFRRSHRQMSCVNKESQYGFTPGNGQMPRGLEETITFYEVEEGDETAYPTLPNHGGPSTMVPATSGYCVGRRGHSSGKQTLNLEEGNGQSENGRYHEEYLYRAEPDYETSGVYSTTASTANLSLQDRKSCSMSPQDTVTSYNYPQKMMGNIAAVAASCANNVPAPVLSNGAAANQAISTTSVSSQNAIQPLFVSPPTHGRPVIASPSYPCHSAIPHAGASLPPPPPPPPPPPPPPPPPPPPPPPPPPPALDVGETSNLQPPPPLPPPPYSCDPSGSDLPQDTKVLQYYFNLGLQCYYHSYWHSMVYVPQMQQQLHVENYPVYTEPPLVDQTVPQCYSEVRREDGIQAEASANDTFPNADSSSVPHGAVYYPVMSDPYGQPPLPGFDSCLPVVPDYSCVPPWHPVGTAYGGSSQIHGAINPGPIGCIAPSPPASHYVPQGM
In short: (§1)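 In triplicate, 495 µg of HEK293T lysate per sample was incubated with fragment at 200 µM or vehicle for 3 h. Biotin-Ahx-Ub-VS was then added to 0.5 µM final for 1 h, and labelled DUBs were captured with NeutrAvidin, digested with LysC and trypsin, and measured by diaPASEF LC-MS/MS. Data are average log2 fragment/vehicle ratios by unpaired t-test from global-median-normalised Spectronaut label-free quantities, restricted to proteins with ≥2 unique peptides.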

[2] = target: ATXN3 (UniProt P54252)
Chain of ATXN3 (P54252 whole entry): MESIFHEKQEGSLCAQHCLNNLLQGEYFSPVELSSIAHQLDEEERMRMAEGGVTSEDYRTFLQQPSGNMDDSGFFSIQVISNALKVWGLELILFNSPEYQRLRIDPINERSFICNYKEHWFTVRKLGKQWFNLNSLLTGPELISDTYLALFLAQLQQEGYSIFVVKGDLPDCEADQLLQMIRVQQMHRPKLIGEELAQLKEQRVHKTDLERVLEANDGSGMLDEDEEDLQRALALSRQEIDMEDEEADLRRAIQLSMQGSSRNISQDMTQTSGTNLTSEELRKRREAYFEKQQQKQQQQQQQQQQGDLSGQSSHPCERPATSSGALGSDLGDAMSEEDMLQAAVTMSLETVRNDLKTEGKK
In short: as §1

[3] = target: T2, BAP1 (UniProt Q92560)
T2 sequence (whole entry): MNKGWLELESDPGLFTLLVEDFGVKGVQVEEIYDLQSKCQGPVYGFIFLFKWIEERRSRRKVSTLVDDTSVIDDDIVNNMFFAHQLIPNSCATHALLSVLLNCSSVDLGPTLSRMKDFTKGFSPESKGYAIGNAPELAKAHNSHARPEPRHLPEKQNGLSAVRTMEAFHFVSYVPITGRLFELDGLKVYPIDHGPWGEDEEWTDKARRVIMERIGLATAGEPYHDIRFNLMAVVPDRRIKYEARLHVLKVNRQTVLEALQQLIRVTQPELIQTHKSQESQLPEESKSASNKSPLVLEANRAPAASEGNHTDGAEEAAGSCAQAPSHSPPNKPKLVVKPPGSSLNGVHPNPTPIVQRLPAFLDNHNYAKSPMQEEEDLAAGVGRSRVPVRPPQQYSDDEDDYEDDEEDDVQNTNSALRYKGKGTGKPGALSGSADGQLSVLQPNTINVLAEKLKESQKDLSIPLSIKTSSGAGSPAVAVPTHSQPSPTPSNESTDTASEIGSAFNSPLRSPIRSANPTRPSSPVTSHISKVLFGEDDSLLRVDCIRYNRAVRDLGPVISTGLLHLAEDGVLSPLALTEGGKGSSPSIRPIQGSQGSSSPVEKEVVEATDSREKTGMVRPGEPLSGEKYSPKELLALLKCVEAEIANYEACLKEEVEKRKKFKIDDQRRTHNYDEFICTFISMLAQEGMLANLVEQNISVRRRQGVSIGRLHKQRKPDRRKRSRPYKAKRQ
In short: as §1

[4] = target: EIF3F (UniProt O00303)
Chain of EIF3F (O00303 whole entry): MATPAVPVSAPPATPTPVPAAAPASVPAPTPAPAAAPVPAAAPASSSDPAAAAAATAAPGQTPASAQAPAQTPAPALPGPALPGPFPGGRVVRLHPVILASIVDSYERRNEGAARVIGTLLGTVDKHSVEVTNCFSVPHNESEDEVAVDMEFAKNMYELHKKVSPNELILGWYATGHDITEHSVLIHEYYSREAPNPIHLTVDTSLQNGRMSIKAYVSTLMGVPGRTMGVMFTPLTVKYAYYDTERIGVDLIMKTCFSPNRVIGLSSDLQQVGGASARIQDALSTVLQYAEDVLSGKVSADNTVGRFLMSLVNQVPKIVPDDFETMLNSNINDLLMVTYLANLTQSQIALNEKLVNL
In short: as §1

[5] = target: EIF3H (UniProt O15372)
Chain of EIF3H (O15372 whole entry): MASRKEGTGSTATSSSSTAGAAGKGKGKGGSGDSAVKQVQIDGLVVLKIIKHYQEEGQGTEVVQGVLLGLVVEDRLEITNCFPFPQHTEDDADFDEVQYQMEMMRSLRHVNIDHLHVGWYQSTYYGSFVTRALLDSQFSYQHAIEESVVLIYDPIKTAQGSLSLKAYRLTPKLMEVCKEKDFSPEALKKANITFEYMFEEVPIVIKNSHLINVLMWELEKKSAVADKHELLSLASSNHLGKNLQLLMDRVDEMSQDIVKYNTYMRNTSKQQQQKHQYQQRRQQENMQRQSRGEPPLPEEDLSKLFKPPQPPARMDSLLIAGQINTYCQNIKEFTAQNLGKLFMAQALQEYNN
In short: as §1

[6] = target: T3, FAM105A (UniProt Q9NUU6)
T3 sequence (whole entry): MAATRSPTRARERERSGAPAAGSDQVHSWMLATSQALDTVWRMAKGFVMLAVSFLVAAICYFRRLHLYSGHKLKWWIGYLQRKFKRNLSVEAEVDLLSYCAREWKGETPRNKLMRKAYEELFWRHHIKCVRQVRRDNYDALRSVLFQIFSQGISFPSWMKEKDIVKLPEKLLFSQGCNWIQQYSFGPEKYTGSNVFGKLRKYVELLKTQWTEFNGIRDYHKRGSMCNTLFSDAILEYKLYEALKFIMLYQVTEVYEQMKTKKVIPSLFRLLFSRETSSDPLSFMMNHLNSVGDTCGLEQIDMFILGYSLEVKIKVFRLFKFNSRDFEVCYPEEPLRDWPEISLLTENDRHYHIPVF
In short: as §1

[7] = target: OTUB1 (UniProt Q96FW1)
Chain of OTUB1 (Q96FW1 whole entry): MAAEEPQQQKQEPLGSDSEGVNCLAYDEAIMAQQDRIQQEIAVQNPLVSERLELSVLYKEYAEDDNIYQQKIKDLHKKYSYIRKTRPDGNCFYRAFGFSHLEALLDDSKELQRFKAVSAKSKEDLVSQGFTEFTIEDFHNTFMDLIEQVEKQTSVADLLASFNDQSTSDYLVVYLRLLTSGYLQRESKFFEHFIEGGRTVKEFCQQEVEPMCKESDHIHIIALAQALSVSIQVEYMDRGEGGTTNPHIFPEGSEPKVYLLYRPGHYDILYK
In short: as §1

[8] = target: T4, OTUD4 (UniProt Q01804)
T4 sequence (whole entry): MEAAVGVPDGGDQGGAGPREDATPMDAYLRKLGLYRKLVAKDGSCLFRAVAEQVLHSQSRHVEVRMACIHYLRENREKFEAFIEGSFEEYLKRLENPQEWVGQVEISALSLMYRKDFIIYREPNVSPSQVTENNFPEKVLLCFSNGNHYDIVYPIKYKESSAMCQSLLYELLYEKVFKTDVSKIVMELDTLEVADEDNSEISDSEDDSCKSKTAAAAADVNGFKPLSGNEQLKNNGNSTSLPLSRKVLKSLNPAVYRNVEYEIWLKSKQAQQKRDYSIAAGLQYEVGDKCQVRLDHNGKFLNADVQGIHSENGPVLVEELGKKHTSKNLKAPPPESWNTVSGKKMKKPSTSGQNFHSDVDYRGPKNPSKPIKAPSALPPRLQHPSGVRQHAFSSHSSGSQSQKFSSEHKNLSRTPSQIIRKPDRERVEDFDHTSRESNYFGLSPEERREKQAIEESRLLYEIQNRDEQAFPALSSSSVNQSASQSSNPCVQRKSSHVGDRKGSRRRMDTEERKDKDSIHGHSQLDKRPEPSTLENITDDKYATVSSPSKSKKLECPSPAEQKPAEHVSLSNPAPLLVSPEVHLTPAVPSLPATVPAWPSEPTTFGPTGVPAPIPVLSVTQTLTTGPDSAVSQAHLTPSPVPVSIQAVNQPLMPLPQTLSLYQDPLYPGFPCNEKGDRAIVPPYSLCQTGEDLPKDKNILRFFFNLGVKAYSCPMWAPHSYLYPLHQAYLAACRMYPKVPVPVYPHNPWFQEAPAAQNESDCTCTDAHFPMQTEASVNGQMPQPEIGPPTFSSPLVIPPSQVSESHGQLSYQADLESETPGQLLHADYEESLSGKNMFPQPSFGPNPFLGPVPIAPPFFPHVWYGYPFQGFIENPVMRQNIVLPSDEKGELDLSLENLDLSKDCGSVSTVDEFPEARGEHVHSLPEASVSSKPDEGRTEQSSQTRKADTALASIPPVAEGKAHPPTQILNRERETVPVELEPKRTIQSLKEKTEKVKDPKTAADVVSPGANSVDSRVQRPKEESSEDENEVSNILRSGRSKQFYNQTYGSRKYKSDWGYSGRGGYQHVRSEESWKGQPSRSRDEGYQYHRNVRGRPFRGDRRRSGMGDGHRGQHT
In short: as §1

[9] = target: T5, OTUD5 (UniProt Q96G74)
T5 sequence (whole entry): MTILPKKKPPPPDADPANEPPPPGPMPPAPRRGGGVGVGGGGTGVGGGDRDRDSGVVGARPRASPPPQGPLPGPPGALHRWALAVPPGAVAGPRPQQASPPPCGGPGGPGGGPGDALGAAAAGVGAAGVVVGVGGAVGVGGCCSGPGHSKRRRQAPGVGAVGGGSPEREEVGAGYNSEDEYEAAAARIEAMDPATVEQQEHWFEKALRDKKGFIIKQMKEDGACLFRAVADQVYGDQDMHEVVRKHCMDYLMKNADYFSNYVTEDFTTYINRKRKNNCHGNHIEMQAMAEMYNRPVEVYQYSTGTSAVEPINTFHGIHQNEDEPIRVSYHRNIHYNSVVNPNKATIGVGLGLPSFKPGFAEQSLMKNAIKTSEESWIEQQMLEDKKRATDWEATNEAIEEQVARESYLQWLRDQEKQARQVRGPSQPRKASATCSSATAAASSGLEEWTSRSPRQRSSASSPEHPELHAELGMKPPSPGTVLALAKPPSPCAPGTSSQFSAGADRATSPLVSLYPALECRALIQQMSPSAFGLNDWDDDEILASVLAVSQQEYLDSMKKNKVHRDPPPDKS
In short: as §1

Measured: log2 ratio of Biotin-Ahx-Ub-VS probe labelling

Cc1noc(N2CCN(C(=O)CCl)CC2)n1.Cl
inactive: [1] -0.0651 | [2] -0.811 | [3] -0.867 | [4] 0.106 | [5] -0.241 | [6] 0.317 | [7] 0.11 | [8] -0.163 | [9] -0.0833
